PubChem BioAssay AID1159580 (chemical genetic matrix, 2015)
Screen size: about 5,500 compounds; about 2,000 (36%) were called active. Another 18% or so got no clear call; they are omitted. Rule as the data show it: active = normalized growth mostly below about 0.91 (no sharp cut-off); inconclusive = no clear call, values can overlap the other calls; inactive = mostly above about 0.92. The list shows a part of the results.

Assay: chemical genetic growth profiling, strain panel (AID 1159580);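 also: tested at 20 µM; growth read once vehicle control cultures reached saturation at 30 °C; 1 = growth at the plate median or of vehicle wells; lower values mean less growth of the strain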
Settings: growth OD

Measured: normalized growth

Cc1cc(O)c(C)c(O)c1C(=O)O
inactive: S. cerevisiae deletion strains, locus YJR066W, strain TOR1, stronger effect = lower value 0.948 | S. cerevisiae deletion strains, locus YKL009W, strain mrt4, stronger effect = lower value 1.01 | S. cerevisiae deletion strains, locus YKL068W, stronger effect = lower value 0.982 | S. cerevisiae deletion strains, locus YKL085W, strain MDH1 (second series), stronger effect = lower value 0.997 | S. cerevisiae deletion strains, locus YKL085W, strain MDH1, stronger effect = lower value 0.997 | S. cerevisiae deletion strains, locus YKL160W, strain elf1, stronger effect = lower value 1.02 | S. cerevisiae deletion strains, locus YKR001C, strain vps1, stronger effect = lower value 0.971 | S. cerevisiae deletion strains, locus YKR026C, strain gcn3, stronger effect = lower value 0.983 | S. cerevisiae deletion strains, locus YKR091W, strain srl3, stronger effect = lower value 0.99 | S. cerevisiae deletion strains, locus YLL001W, strain dnm1, stronger effect = lower value 1.01 | S. cerevisiae deletion strains, locus YLL026W, stronger effect = lower value 1 | S. cerevisiae deletion strains, locus YLL041C, strain sdh2, stronger effect = lower value 0.999 | S. cerevisiae deletion strains, locus YLR027C, strain aat2, stronger effect = lower value 0.983 | S. cerevisiae deletion strains, locus YLR039C, strain RIC1, stronger effect = lower value 0.982 | S. cerevisiae deletion strains, locus YLR058C, strain SHM2, stronger effect = lower value 1.01 | S. cerevisiae deletion strains, locus YLR102C, strain apc9, stronger effect = lower value 0.987 | S. cerevisiae deletion strains, locus YLR113W, strain HOG1, stronger effect = lower value 0.99 | S. cerevisiae deletion strains, locus YLR221C, strain rsa3, stronger effect = lower value 0.991 | S. cerevisiae deletion strains, locus YLR258W, strain gsy2, stronger effect = lower value 0.994 | S. cerevisiae deletion strains, locus YLR262C, strain YPT6 (second series), stronger effect = lower value 0.944 | S. cerevisiae deletion strains, locus YLR262C, strain YPT6, stronger effect = lower value 0.972 | S. cerevisiae deletion strains, locus YLR268W, strain sec22, stronger effect = lower value 1.01 | S. cerevisiae deletion strains, locus YLR320W, strain mms22, stronger effect = lower value 0.983 | S. cerevisiae deletion strains, locus YLR342W, strain FKS1 (second series), stronger effect = lower value 0.972 | S. cerevisiae deletion strains, locus YLR342W, strain FKS1, stronger effect = lower value 0.977 | S. cerevisiae deletion strains, locus YLR357W, strain rsc2, stronger effect = lower value 0.956 | S. cerevisiae deletion strains, locus YLR370C, strain arc18, stronger effect = lower value 0.988 | S. cerevisiae deletion strains, locus YLR371W, strain rom2, stronger effect = lower value 1 | S. cerevisiae deletion strains, locus YLR384C, strain iki3, stronger effect = lower value 0.998 | S. cerevisiae deletion strains, locus YLR418C, strain cdc73, stronger effect = lower value 0.943 | S. cerevisiae deletion strains, locus YML016C, strain PPZ1, stronger effect = lower value 0.924 | S. cerevisiae deletion strains, locus YML032C, strain rad52, stronger effect = lower value 1.03 | S. cerevisiae deletion strains, locus YML120C, strain ndi1, stronger effect = lower value 0.975 | S. cerevisiae deletion strains, locus YML124C, strain tub3, stronger effect = lower value 0.989 | S. cerevisiae deletion strains, locus YMR058W, strain fet3, stronger effect = lower value 0.974 | S. cerevisiae deletion strains, locus YMR078C, strain ctf18, stronger effect = lower value 0.984 | S. cerevisiae deletion strains, locus YMR125W, strain sto1, stronger effect = lower value 0.982 | S. cerevisiae deletion strains, locus YMR129W, stronger effect = lower value 0.996 | S. cerevisiae deletion strains, locus YMR205C, strain PFK2, stronger effect = lower value 0.977 | S. cerevisiae deletion strains, locus YMR223W, strain ubp8, stronger effect = lower value 0.988 | S. cerevisiae deletion strains, locus YMR231W, strain pep5, stronger effect = lower value 0.985 | S. cerevisiae deletion strains, locus YMR263W, strain SAP30, stronger effect = lower value 1.02 | S. cerevisiae deletion strains, locus YMR307W, strain GAS1, stronger effect = lower value 1.01 | S. cerevisiae deletion strains, locus YNL067W, strain RPL9B, stronger effect = lower value 0.979 | S. cerevisiae deletion strains, locus YNL071W, strain lat1, stronger effect = lower value 0.994 | S. cerevisiae deletion strains, locus YNL153C, strain GIM3, stronger effect = lower value 0.988 | S. cerevisiae deletion strains, locus YNL183C, strain NPR1, stronger effect = lower value 0.972 | S. cerevisiae deletion strains, locus YNL209W, strain ssb2, stronger effect = lower value 0.986 | S. cerevisiae deletion strains, locus YNL233W, strain BNI4, stronger effect = lower value 0.998 | S. cerevisiae deletion strains, locus YNL248C, strain rpa49, stronger effect = lower value 0.996 | S. cerevisiae deletion strains, locus YNL250W, strain rad50, stronger effect = lower value 0.946 | S. cerevisiae deletion strains, locus YNL271C, strain bni1, stronger effect = lower value 0.969 | S. cerevisiae deletion strains, locus YNL298W, strain CLA4, stronger effect = lower value 0.98 | S. cerevisiae deletion strains, locus YNL307C, strain MCK1, stronger effect = lower value 0.98 | S. cerevisiae deletion strains, locus YNL322C, strain KRE1 (second series), stronger effect = lower value 0.965 | S. cerevisiae deletion strains, locus YNL322C, strain KRE1, stronger effect = lower value 1 | S. cerevisiae deletion strains, locus YNR049C, strain mso1, stronger effect = lower value 0.983 | S. cerevisiae deletion strains, locus YNR052C, strain pop2, stronger effect = lower value 0.966 | S. cerevisiae deletion strains, locus YOL012C, strain htz1 0.903 | S. cerevisiae deletion strains, locus YOL147C, strain pex11, stronger effect = lower value 1.01 | S. cerevisiae deletion strains, locus YOR001W, strain rrp6, stronger effect = lower value 1 | S. cerevisiae deletion strains, locus YOR061W, strain CKA2, stronger effect = lower value 1.01 | S. cerevisiae deletion strains, locus YOR069W, strain VPS5, stronger effect = lower value 0.99 | S. cerevisiae deletion strains, locus YOR070C, strain gyp1, stronger effect = lower value 0.989 | S. cerevisiae deletion strains, locus YOR080W, strain dia2, stronger effect = lower value 0.974 | S. cerevisiae deletion strains, locus YOR083W, strain WHI5, stronger effect = lower value 1.03 | S. cerevisiae deletion strains, locus YOR106W, strain vam3, stronger effect = lower value 0.972 | S. cerevisiae deletion strains, locus YOR136W, strain idh2, stronger effect = lower value 0.986 | S. cerevisiae deletion strains, locus YOR144C, strain elg1, stronger effect = lower value 0.986 | S. cerevisiae deletion strains, locus YOR184W, strain ser1, stronger effect = lower value 1.05 | S. cerevisiae deletion strains, locus YOR231W, strain MKK1, stronger effect = lower value 1.03 | S. cerevisiae deletion strains, locus YOR265W, strain rbl2, stronger effect = lower value 1 | S. cerevisiae deletion strains, locus YOR270C, strain vph1, stronger effect = lower value 0.802 | S. cerevisiae deletion strains, locus YOR290C, strain snf2, stronger effect = lower value 0.956 | S. cerevisiae deletion strains, locus YOR316C, strain cot1, stronger effect = lower value 0.977 | S. cerevisiae deletion strains, locus YPL051W, strain arl3, stronger effect = lower value 1.02 | S. cerevisiae deletion strains, locus YPL055C, strain LGE1, stronger effect = lower value 1.01 | S. cerevisiae deletion strains, locus YPL078C, strain atp4, stronger effect = lower value 1 | S. cerevisiae deletion strains, locus YPL106C, strain sse1, stronger effect = lower value 0.926 | S. cerevisiae deletion strains, locus YPL240C, strain hsp82, stronger effect = lower value 1 | S. cerevisiae deletion strains, locus YPL256C, strain CLN2, stronger effect = lower value 1.03 | S. cerevisiae deletion strains, locus YPR119W, strain clb2, stronger effect = lower value 0.997 | S. cerevisiae deletion strains, locus YPR141C, strain kar3, stronger effect = lower value 0.973 | S. cerevisiae deletion strains, locus YPR163C, strain tif3, stronger effect = lower value 0.969 | S. cerevisiae deletion strains, locus YPR167C, strain met16, stronger effect = lower value 0.972 | S. cerevisiae deletion strains, strain wtn01, stronger effect = lower value 1.01 | S. cerevisiae strains, strain wild type, stronger effect = lower value 1
